# Results from the supplement of paper PMC8728848.
# This excerpt belongs to a sample that is enriched for the strongest signals.
# B1: Epa21 (Candida glabrata) (protein)
# chain: MGSSHHHHHHSSGLVPRGSHMASTPNIESHPQGCSPVDTSGIKPGLKMDLYRFPITPPGTGCWSWDWLTVTPDFPRSGYWKWPKIAEVDGVVGPLHLDSGHPTCDPLTSVLPHGFNYLQSITTTNFTMVLHGYFVPKQSGKYTFEFKADDALLLNLGAGNAFSCCDYNNSQYNQGEYLAYAIWSKNNQTATLYLEKGIYYPIRVFYHNRCCGAYMDVVYYFNDSPIPNRDFSGLLFSIPDSDSCDANI
# Key:
# Assay in all cases: glycan array binding signal (z-score within array); higher = stronger binding
# Details in all cases: glycan notation: IUPAC condensed, linker removed
# [1] = target: Man(a1-2)Man(a1-2)Man(a1-6)[Man(a1-3)]Man
# How it was run: (§1)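 The Consortium for Functional Glycomics database supplied 3228 glycan arrays, of which those lacking an available protein sequence were dropped. The binding signal, a within-array Z-score, was averaged across arrays of the same protein sequence and across linkers. Negative scores can be read as non-binding.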
# [2] = target: Man(a1-3)[Man(a1-6)]Man(a1-6)[Man(a1-3)]Man
# How it was run: as §1
# [3] = target: Neu5Ac(a2-3)Gal(b1-3)GlcNAc(b1-3)Gal(b1-3)GlcNAc
# How it was run: as §1
# [4] = target: Neu5Ac(a2-3)Gal(b1-3)GlcNAc(b1-3)Gal(b1-4)GlcNAc
# How it was run: as §1
# [5] = target: Neu5Ac(a2-3)Gal(b1-3)[Neu5Ac(a2-6)]GlcNAc(b1-3)[Fuc(a1-3)[Gal(b1-4)]GlcNAc(b1-6)]Gal(b1-4)Glc
# How it was run: as §1
# [6] = target: Neu5Ac(a2-3)Gal(b1-4)GlcNAc(b1-2)Man
# How it was run: as §1
# [7] = target: Neu5Ac(a2-3)Gal(b1-4)GlcNAc(b1-3)Gal(b1-4)GlcNAc(b1-3)GalNAc
# How it was run: as §1
# [8] = target: Neu5Ac(a2-3)Gal(b1-4)GlcNAc(b1-3)[Neu5Ac(a2-3)Gal(b1-4)GlcNAc(b1-6)]GalNAc
# How it was run: as §1
# [9] = target: Neu5Ac(a2-3)Gal(b1-4)[Fuc(a1-3)]GlcNAc(b1-3)GalNAc
# How it was run: as §1
# [10] = target: Neu5Ac(a2-6)Gal(b1-4)GlcNAc(b1-2)Man
# How it was run: as §1
# [11] = target: Neu5Ac(a2-6)Gal(b1-4)GlcNAc(b1-2)Man(a1-3)[Gal(b1-4)GlcNAc(b1-2)Man(a1-6)]Man(b1-4)GlcNAc(b1-4)GlcNAc
# How it was run: as §1
# [12] = target: Neu5Ac(a2-6)Gal(b1-4)GlcNAc(b1-3)Gal(b1-4)GlcNAc
# How it was run: as §1
# [13] = target: Neu5Ac(a2-6)Gal(b1-4)GlcNAc(b1-3)Gal(b1-4)GlcNAc(b1-2)Man(a1-3)[Neu5Ac(a2-6)Gal(b1-4)GlcNAc(b1-3)Gal(b1-4)GlcNAc(b1-2)Man(a1-6)]GalNAc
# How it was run: as §1
# [14] = target: Neu5Ac(a2-6)Gal(b1-4)GlcNAc(b1-3)Gal(b1-4)GlcNAc(b1-3)Gal(b1-4)GlcNAc(b1-2)Man(a1-3)[Neu5Ac(a2-6)Gal(b1-4)GlcNAc(b1-3)Gal(b1-4)GlcNAc(b1-3)Gal(b1-4)GlcNAc(b1-2)Man(a1-6)]GalNAc
# How it was run: as §1
# [15] = target: Neu5Ac(a2-6)Gal(b1-4)GlcNAc(b1-3)Gal(b1-4)[Fuc(a1-3)]GlcNAc(b1-3)Gal(b1-4)[Fuc(a1-3)]GlcNAc
# How it was run: as §1
# [16] = target: Neu5Ac9Ac(a2-3)Gal(b1-3)GlcNAc
# How it was run: as §1
binder,measurement,setting,value
B1,glycan array binding signal (z-score),[1],-0.531
same,glycan array binding signal (z-score),[2],-0.026
same,glycan array binding signal (z-score),[3],-0.487
same,glycan array binding signal (z-score),[4],-0.39
same,glycan array binding signal (z-score),[5],-0.237
same,glycan array binding signal (z-score),[6],2.68
same,glycan array binding signal (z-score),[7],3.03
same,glycan array binding signal (z-score),[8],0.888
same,glycan array binding signal (z-score),[9],1.87
same,glycan array binding signal (z-score),[10],-0.212
same,glycan array binding signal (z-score),[11],-0.438
same,glycan array binding signal (z-score),[12],-0.589
same,glycan array binding signal (z-score),[13],2.55
same,glycan array binding signal (z-score),[14],5.42
same,glycan array binding signal (z-score),[15],-0.189
same,glycan array binding signal (z-score),[16],-0.318
